This note sets out measurements from ChEMBL document CHEMBL4513216, “Probing the Open Global Health Chemical Diversity Library for Multistage-Active Starting Points for Next-Generation Antimalarials” (ACS Infect Dis, 2020).

Out of some 65,000 compounds screened, about 2,100 (3.2%) showed an effect of 50% or more. The median lay at about -52%. What follows is part of a selection rich in strong results, with near analogues and random picks from the rest.

This assay has as its system Plasmodium falciparum. The experiment in a line: Screen against P. falciparum Asexual Blood Stage (ABS), at 5uM. The format is functional, Dd2. Conditions: tested at 5 uM.
For `CCN(Cc1ccccc1)C(=O)CCN1CC(O)C1`, the INHIBITION was -76.9%.

On to `Cc1ncc(C(=O)N2CCCC2(C)C(=O)N2CCOCC2)c(C)n1` (stereo unspecified), for which the INHIBITION is -32.2%.

As to `N#Cc1cc(C#N)c(SCC(=O)NCc2ccc(F)cc2)nc1N`, the INHIBITION is -74.4%.

As for `Cn1cc(CN2CCOCC3(CCN(C4CCOCC4)C3)C2)cn1` (stereo unspecified), the INHIBITION is -41.5%.

Regarding `Cc1cc(CNc2ccccc2Cl)no1`, the INHIBITION was 40.4%.

In the case of `CN1CCCCc2c1nc1c(c2N)CCC1`, the INHIBITION came to 65.8%.

In the case of `CN1CC[C@@H]2[C@@H]1CCN2Cc1ccc2c(c1)OCO2`, the INHIBITION is on record as 43%.

Turning to `CC(C)c1ncc2c(n1)CN(c1ncnc3[nH]ccc13)CC2`, the INHIBITION is on record as 4.74%.

Regarding `c1cnn(CC2CN(Cc3csc(C4CCCCC4)n3)CCO2)c1` (stereo unspecified), the INHIBITION is recorded as -70%.

Turning to `Cc1ccc(C(=O)O)c(N2Cc3cnc(C(C)(C)C)nc3C2)n1`, the INHIBITION is listed as -21.3%.

Regarding `c1csc(CN2CCCN(c3ccc(Cn4ccnc4)cn3)CC2)c1`, the INHIBITION is -41.4%.

Consider `Cc1cc(-c2cnc(N3CCSCC3)nc2C(C)C)on1`, for which the INHIBITION was found to be 63.8%.

Take `CNC(=O)C1CCN(CC(=O)Nc2cc(C(C)C)no2)CC1`: the INHIBITION was -141%.

`Clc1ccc2cccnc2c1CN1CCCC1Cn1cncn1` (stereo unspecified): the INHIBITION amounted to 53.7%.

As for `c1ccc(-n2cc(CN3CCCC3Cn3cncn3)nn2)cc1` (stereo unspecified), the INHIBITION is recorded as -14%.

With `CC(C)n1c2ccccc2c2c1cc(C(=O)NCCO)n2C(=O)N(C)C`, the INHIBITION is -69.4%.

On to `CN(C)c1ccc(C(=O)N2CCC(c3cc4cnccc4[nH]3)CC2)cc1`, for which the INHIBITION is 29.8%.

On to `Cc1cc(C2CCCN(CCC(=O)N3CCc4ccccc43)C2)n[nH]1` (stereo unspecified), for which the INHIBITION came out at 62.9%.

Turning to `COCC1CN(c2ncccn2)Cc2cnn(CC3CC3)c21` (stereo unspecified), the INHIBITION is given as -16.5%.

With `O=S(=O)(Cc1c(F)cccc1Cl)NCCCN1CCCCCC1`, the INHIBITION was found to be 50.1%.

In the case of `Cc1cc(CN2CCC(C3CCN(CC(C)C)CC3)C2)[nH]n1` (stereo unspecified), the INHIBITION is given as -10.5%.

Consider `CCN1CCn2c(C)cnc2C12CCN(C(=O)N(C)C)CC2`, for which the INHIBITION is on record as 53%.

On to `CS(=O)(=O)N1CCN(C(=O)CCn2cccn2)CC1`, for which the INHIBITION is given as -7.11%.

On to `Oc1ccc(CCC2CCCCN2Cc2noc(C3CC3)n2)cc1` (stereo unspecified), for which the INHIBITION is on record as -61.9%.

Consider `CCCN1CCC(NC(=O)c2csc(C)c2C)CC1`, for which the INHIBITION was -48.6%.

`Cn1ccnc1-c1nccn1-c1cccc(CN2CCCC2)c1`: the INHIBITION was -2.05%.

For the compound `Cc1ccc2c(c1)CN(C(=O)c1ccncc1)C(CN(C)C)CO2` (stereo unspecified), the INHIBITION is 13%.

With `Cc1cc(C(=O)N[C@H]2CN(CCC(N)=O)C[C@@H]2C2CC2)sc1C`, the INHIBITION is recorded as -43.8%.

Consider `Cc1cc(Br)ccc1C(=O)NCCN1CCCCCC1`, for which the INHIBITION was 30.2%.

`CN(C)CC1(O)CCN(C(=O)Cc2ccc3c(c2)CCC3)C1` (stereo unspecified): the INHIBITION is given as -116%.

As for `CCn1nnc2c1C(COCC(=O)N(C)C)CN(Cc1ccoc1)C2` (stereo unspecified), the INHIBITION is -97.7%.
